Laboratory results taken from PubChem BioAssay (NCATS).
Records with an inconclusive call do not appear. Active and inactive are the calls of the source. Unless noted, calls follow the shape of the dose curve; as a rule, active = well fitted curve in the direction sought with a large enough effect; inconclusive = small, poorly fitted or top-dose-only effect, or another doubt; inactive = no such curve, though single readings can be large; an effect the other way counts as inactive or inconclusive.

What was measured:
[1] = target: Lysosomal acid glucosylceramidase (Homo sapiens) (UniProt P04062); assay: Glucocerebrosidase-p2 (AID 348; in the data active = potency below about 10 µM; also: potency is read from the fitted curve at half-maximal effect); conditions: purified GBA, blue fluorogenic substrate, 40 min
Summary of the method: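 Normal human glucocerebrosidase (0.2 nM) with blue fluorogenic substrate (80 uM final) in citrate/phosphate pH 5.9 with 10mM sodium taurocholate, 0.01% tween-20; 40 min RT, NaOH/glycine stop; fluorescence Ex 365/Em 440; AC50 from a titration from 0.6 nM upwards.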

[2] = AP1 Signaling Pathway (AID 357; active = well fitted curve in either direction with a large enough effect, not every such curve was filed as active; also: % is scaled to controls: 0 for no effect and ±100 for the full control effect); conditions: ME-180 AP-1-bla reporter, EGF-induced, beta-lactamase ratio, 5 h; at 7.69 µM (top of the series) unless noted
Summary of the method: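 ME-180 cells with beta-lactamase reporter under AP-1 response element, stimulated with EC50 EGF; compounds tested in titration series, 5 h at 37 °C. CCF4 substrate added 2.5 h at room temperature; 460/530 nm emission ratio gave %activity and AC50.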

[3] = target: Cytochrome P450 1A2 (Homo sapiens) (UniProt P05177); assay: p450-cyp1a2 (AID 410; calls by dose curve; also: potency is read from the fitted curve at half-maximal effect;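 as to activity change, negative = inhibition: -100% = full effect of reference inhibitor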); conditions: recombinant CYP1A2, luciferin-ME demethylation, luminescence; series mostly up to 57 µM
Summary of the method: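 Luminescent demethylation readout: Luciferin-ME (100uM, equal to Km) turned over by 20nM CYP1A2 for 60 min at room temperature after NADPH regeneration addition, following 10 min compound preincubation. Normalization used 57 uM furafylline as full inhibition.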

[4] = NFAT Signaling Pathway (AID 444; active = well fitted curve in either direction with a large enough effect, not every such curve was filed as active;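 also: carbachol stimulus at about its EC50 of 1 µM final; % is scaled to controls: 0 for no effect and ±100 for the full control effect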); conditions: Jurkat NFAT-bla M1, carbachol, beta-lactamase ratio, 5 h; at 7.69 µM (top of the series) unless noted
Summary of the method: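 Read-out: CCF4 FRET ratio (460 nm/530 nm) after 1 h RT dye loading, used for %activity and AC50 from titration series. Cells: Jurkat NFAT-β-lactamase/M1 line, treated with compound plus 1 uM carbachol for 5 h, 37 °C.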

[5] = Stat Signaling Pathway (AID 446; active = well fitted curve in either direction with a large enough effect, not every such curve was filed as active;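 also: ME-180 cervical cancer cells given 40 pM IL-6 alongside compound; SIE-controlled beta-lactamase reporter measured as 460/530 nm FRET emission ratio; % is scaled to controls: 0 for no effect and ±100 for the full control effect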); conditions: ME-180 (cervical carcinoma) SIE beta-lactamase reporter, IL-6 stimulated, 5 h; at 7.69 µM (top of the series) unless noted
Summary of the method: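 Emission at 460 and 530 nm (excitation 405 nm) reports SIE-controlled beta-lactamase in ME-180 cells. Cells received compound with 40 pM IL-6 for 5 hrs at 37 C; data scaled between 300 pM IL-6 and 125 nM JAK-inhibitor controls.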

[6] = target: Glucocorticoid receptor (Homo sapiens) (UniProt P04150); assay: GR-GFP Redistribution (AID 450;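 active = compounds whose dose series gives a full or clear partial fitted curve of increased nuclear translocation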; also: potency is read from the fitted curve at half-maximal effect); conditions: U2OS GR-GFP nuclear translocation, laser cytometry, 2 h
[7] = target: Glucocorticoid receptor (Homo sapiens) (UniProt P04150); assay: GR-EFC Redistribution (AID 451; calls by dose curve; also: potency is read from the fitted curve at half-maximal effect); conditions: CHO-K1 GR-EFC translocation, beta-gal luminescence, 2 h
Summary of the method: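 Translocation of GR-ED fusion to nuclear EA restores b-gal, read by luminescence after 1 h room-temperature detection. Engineered CHO-K1 biosensor cells, 1,000/well, exposed 2 h at 37 C to titrations up to 46 uM final.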

[8] = target: Mitogen-activated protein kinase 10 (Mus musculus) (UniProt Q61831); assay: JNK3 AlphaScreen Assay (AID 530; active = well fitted curve in either direction with a large enough effect, not every such curve was filed as active;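 also: kinase came from lysate of stimulated human HepG2 cells; signal reports phosphorylation of biotinylated GST-cJun 1-79 at Ser73 with 10 µM ATP; % is scaled to controls: 0 for no effect and ±100 for the full control effect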); conditions: JNK3 lysate, c-Jun phosphorylation; series mostly up to 57.1 µM
Summary of the method: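 qHTS titrations with 15 min compound pre-incubation before adding ATP (10 uM final). Read-out: AlphaScreen of Ser73-phosphorylated biotin-GST-cJun using HepG2 lysate JNK3 activated by IL-1β and TNFα.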

[9] = target: 3',5'-cyclic-AMP phosphodiesterase 4B (Homo sapiens) (UniProt Q07343); assay: qHTS Assay for Inhibitors of PDE-IV (AID 607; active = well fitted activation curve with a large enough effect in the main read-out, with a control signal flat, not every such curve was filed as active; also: % of control where 0% means no effect); conditions: HEK293 ACTOne CNG channel cells, membrane potential fluorescence; series mostly up to 22.9 µM
Summary of the method: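 The readout is membrane depolarisation from a cAMP-sensing CNG channel, detected with a potential dye at ex 535/em 590. Cells were HEK293-derived (endogenous PDE-IV) at 1000 cells/well, titrated up to 22.9 uM final.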

[10] = qHTS Assay for Lipid Storage Modulators (AID 1519; calls by dose curve); conditions: Drosophila S3 cells, BODIPY lipid droplet/cell ratio, laser cytometry, cells loaded with oleic acid; for activity change, negative = inhibition: at 57.5 µM (top of the series)
Summary of the method: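 Cells seeded at 5,000 per well were treated with compounds over a concentration series and loaded with oleic acid (400 uM, as added). Lipid droplet fluorescence (488 nm excitation, 500-530 nm channel) was read by laser-scanning cytometry and normalized to 20 uM Triacsin C.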

[11] = target: Dual specificity protein kinase CLK4 (Homo sapiens) (UniProt Q9HAZ1); assay: qHTS Assay for Inhibitors of CDC-like Kinase 4 (Kinase-Glo Assay) (AID 1770); conditions: recombinant Clk4, Kinase-Glo ATP depletion luminescence; series mostly up to 66.7 µM; also: % is scaled to controls: 0 for no effect and ±100 for the full control effect; nearly all actives have a fitted effect of over 65% in size
Summary of the method: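 Inhibition was judged from remaining ATP, measured by Ultra-Glo luciferase bioluminescence after Clk4 (25 nM) had acted on RS peptide at 1 uM ATP for 4.5 hours, room temperature.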

[12] = target: Dual specificity protein kinase CLK4 (Homo sapiens) (UniProt Q9HAZ1); assay: qHTS Assay for Inhibitors of CDC-like Kinase 4 (ADP-Glo Assay) (AID 1771); conditions: recombinant CLK4, ADP-Glo luminescence; series mostly up to 80 µM; also: % is scaled to controls: 0 for no effect and ±100 for the full control effect; nearly all actives have a fitted effect of over 70% in size
Summary of the method: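 ADP production was read by ADP-Glo luminescence after residual ATP depletion, following 1 h room-temperature reaction of 25 nM Clk4, 1 uM ATP and 100 uM RS peptide with MgCl2, EGTA, DTT and Triton X-100.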

[13] = target: Dual specificity protein kinase CLK4 (Homo sapiens) (UniProt Q9HAZ1); assay: qHTS Assay for Inhibitors of CDC-like Kinase 4 (ADP-FP Assay) (AID 1795); conditions: Transcreener ADP fluorescence polarization; series mostly up to 50 µM;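 also: recombinant human CLK4 phosphorylating RS repeat peptide at 1 µM ATP; % is scaled to controls: 0 for no effect and ±100 for the full control effect; nearly all actives have a fitted effect of over 60% in size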
Summary of the method: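 Inhibition of ADP formation by 6.25 nM Clk4 is measured using 1 uM ATP and 100 uM RS repeat peptide over one hour. Produced ADP displaces a fluorescent tracer from antibody, lowering polarization.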

[14] = target: Ubiquitin carboxyl-terminal hydrolase 1 (Homo sapiens) (UniProt O94782); assay: Inhibitors of USP1/UAF1: Pilot qHTS (AID 504865); conditions: purified USP1/UAF1, Ub-rhodamine cleavage fluorescence; series mostly up to 54.9 µM;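 also: rhodamine fluorescence freed from ubiquitin-rhodamine substrate followed over time; top concentration of the series differs between compounds; % is scaled to controls: 0 for no effect and ±100 for the full control effect; nearly all actives have a fitted effect of over 35% in size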
Summary of the method: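 Kinetic fluorescence assay: 1nM USP1/UAF1, 15 min compound preincubation, then 150nM Ub-Rho; 480/540 nm.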

[15] = Primary qHTS for small molecule stabilizers of the endoplasmic reticulum resident proteome: Secreted ER Calcium Modulated Protein (SERCaMP) assay (AID 1508630); conditions: SH-SY5Y GLuc-SERCaMP (Gaussia luciferase released on ER calcium loss) secretion, thapsigargin, luminescence; series mostly up to 38.4 µM; also: % is scaled to controls: 0 for no effect and ±100 for the full control effect
Summary of the method: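 The SH-SY5Y reporter protocol was run at 3 concentrations up to 38.3 uM (primary) or 11 concentrations (follow-up): 16 h compound, 100 nM thapsigargin for 4 h, then extracellular luciferase luminescence.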

[16] = target: Cytochrome P450 3A4 (Homo sapiens) (UniProt P08684); assay: qHTS Assay for Inhibitors and Substrates of Cytochrome P450 3A4 (AID 884); conditions: recombinant CYP3A4, Luciferin-PPXE luminescence; series mostly up to 57.1 µM; also: % is scaled to controls: 0 for no effect and ±100 for the full control effect; nearly all actives have a fitted effect of over 50% in size
Summary of the method: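 Luminescent readout of luciferin produced by CYP3A4 (20 nM) dealkylation of Luciferin-PPXE, 25 uM (its KM). NADPH-driven reaction ran 60 min at RT after 10 min compound preincubation; data scaled to 57 uM ketoconazole as 100% inhibition.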

[17] = target: Cytochrome P450 3A4 (Homo sapiens) (UniProt P08684); assay: qHTS Assay for Activators of Cytochrome P450 3A4 (AID 885); conditions: recombinant CYP3A4, Luciferin-PPXE luminescence, 60 min; series mostly up to 57.1 µM; also: nearly all actives have a fitted effect of over 65% in size; also: potency is read from the fitted curve at half-maximal effect
Summary of the method: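 Activators are scored by enhanced luminescence from CYP3A4 conversion of luciferin-PPXE (25uM, equal to KM) to luciferin, after 60 min at RT with an NADPH-regenerating system.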

[18] = target: Cytochrome P450 2C9 (Homo sapiens) (UniProt P11712); assay: qHTS Assay for Inhibitors and Substrates of Cytochrome P450 2C9 (AID 883); conditions: recombinant CYP2C9, luciferin-H luminescence, 60 min; series mostly up to 57.1 µM; also: nearly all actives have a fitted effect of over 60% in size; also: potency is read from the fitted curve at half-maximal effect
Summary of the method: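 Turnover of Luciferin-H (100uM, KM) by 10nM human CYP2C9 was measured over 60 min at 37C with NADPH regeneration; inhibitors and some substrates reduce luminescence. Data normalized to sulphaphenazole 57uM.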

[19] = measured here: cell count channel max response
[20] = measured here: lipid channel max response

Glucocorticoid receptor (Homo sapiens), sequence (P04150 whole entry, looked up, the tested form may be a part): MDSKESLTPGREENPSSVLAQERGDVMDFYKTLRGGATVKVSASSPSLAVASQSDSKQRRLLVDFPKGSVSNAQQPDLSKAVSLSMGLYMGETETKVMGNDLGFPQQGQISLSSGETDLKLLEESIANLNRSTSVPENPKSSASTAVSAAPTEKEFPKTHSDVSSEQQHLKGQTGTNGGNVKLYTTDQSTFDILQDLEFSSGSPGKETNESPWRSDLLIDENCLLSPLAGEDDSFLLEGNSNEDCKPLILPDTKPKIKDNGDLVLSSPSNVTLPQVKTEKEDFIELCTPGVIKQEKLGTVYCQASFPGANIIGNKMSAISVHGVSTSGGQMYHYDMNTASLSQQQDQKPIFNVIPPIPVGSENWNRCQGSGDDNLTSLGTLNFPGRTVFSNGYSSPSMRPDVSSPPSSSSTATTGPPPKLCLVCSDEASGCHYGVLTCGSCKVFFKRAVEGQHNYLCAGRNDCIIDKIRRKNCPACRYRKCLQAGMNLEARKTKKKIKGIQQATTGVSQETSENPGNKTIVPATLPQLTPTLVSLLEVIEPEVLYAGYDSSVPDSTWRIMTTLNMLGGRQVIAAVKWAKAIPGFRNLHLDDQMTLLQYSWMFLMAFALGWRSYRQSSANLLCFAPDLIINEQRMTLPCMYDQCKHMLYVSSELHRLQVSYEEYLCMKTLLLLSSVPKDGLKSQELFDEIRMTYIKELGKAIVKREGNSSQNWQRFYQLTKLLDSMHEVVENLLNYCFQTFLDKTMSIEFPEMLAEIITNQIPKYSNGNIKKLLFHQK
Dual specificity protein kinase CLK4 (Homo sapiens), sequence (Q9HAZ1 whole entry, looked up): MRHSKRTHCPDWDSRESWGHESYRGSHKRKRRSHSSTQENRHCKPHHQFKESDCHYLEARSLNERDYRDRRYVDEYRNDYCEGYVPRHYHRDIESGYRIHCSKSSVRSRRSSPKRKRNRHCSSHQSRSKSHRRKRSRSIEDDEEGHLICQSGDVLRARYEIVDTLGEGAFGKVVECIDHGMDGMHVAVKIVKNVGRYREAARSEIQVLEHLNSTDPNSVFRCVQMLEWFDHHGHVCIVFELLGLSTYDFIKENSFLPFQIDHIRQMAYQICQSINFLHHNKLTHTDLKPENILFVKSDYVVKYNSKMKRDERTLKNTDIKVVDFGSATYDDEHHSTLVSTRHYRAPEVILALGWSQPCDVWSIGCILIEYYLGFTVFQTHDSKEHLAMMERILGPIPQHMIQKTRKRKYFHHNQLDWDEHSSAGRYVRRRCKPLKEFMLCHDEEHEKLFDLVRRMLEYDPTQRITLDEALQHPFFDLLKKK
Cytochrome P450 1A2 (Homo sapiens), sequence (P05177 whole entry, looked up): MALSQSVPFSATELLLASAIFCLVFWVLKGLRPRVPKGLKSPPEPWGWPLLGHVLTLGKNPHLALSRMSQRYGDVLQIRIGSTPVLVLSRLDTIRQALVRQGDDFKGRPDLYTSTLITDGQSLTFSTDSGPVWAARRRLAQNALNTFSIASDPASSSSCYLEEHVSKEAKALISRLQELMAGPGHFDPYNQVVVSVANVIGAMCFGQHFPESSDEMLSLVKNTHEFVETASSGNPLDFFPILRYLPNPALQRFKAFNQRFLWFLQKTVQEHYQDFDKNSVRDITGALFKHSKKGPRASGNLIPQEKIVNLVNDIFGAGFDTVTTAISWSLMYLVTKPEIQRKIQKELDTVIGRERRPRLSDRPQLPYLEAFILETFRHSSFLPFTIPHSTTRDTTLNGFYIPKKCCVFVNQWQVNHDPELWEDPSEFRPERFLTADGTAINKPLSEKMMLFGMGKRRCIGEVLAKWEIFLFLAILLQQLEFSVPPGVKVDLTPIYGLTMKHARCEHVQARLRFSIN
Ubiquitin carboxyl-terminal hydrolase 1 (Homo sapiens), sequence (O94782 whole entry, looked up): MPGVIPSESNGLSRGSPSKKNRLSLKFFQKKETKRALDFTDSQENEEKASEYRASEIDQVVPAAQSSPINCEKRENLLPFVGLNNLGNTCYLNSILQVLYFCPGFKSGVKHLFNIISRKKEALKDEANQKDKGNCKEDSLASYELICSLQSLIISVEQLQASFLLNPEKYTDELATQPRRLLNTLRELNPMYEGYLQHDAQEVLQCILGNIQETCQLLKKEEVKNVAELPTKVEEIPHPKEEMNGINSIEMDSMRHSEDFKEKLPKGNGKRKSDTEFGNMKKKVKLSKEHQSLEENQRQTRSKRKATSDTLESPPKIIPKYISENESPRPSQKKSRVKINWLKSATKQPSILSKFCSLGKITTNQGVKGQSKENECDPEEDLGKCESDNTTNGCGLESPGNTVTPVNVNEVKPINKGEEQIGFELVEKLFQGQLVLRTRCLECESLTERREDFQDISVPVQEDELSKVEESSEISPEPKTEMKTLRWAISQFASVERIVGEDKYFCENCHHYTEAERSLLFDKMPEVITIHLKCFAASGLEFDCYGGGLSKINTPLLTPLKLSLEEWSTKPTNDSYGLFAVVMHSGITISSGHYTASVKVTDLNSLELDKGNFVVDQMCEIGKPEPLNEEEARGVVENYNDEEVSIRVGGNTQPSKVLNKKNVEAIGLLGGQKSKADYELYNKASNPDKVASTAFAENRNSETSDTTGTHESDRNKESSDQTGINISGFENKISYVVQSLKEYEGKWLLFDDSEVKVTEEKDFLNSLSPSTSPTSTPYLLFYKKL
Lysosomal acid glucosylceramidase (Homo sapiens), sequence (P04062 whole entry, looked up): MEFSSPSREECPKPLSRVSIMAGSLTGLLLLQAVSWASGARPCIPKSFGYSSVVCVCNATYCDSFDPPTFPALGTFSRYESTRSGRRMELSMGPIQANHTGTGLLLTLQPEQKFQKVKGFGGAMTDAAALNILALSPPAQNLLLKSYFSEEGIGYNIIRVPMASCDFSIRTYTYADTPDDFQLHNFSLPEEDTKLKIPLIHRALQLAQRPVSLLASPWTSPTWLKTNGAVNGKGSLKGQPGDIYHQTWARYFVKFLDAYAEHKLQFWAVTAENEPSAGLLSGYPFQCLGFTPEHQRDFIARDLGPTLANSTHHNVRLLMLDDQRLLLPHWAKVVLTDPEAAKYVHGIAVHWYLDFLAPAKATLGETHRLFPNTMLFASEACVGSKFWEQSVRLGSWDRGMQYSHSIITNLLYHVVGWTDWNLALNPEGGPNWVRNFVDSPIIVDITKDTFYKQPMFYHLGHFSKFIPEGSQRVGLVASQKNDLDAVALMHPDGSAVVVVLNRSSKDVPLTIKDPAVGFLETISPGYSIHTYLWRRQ
3',5'-cyclic-AMP phosphodiesterase 4B (Homo sapiens), sequence (Q07343 whole entry, looked up): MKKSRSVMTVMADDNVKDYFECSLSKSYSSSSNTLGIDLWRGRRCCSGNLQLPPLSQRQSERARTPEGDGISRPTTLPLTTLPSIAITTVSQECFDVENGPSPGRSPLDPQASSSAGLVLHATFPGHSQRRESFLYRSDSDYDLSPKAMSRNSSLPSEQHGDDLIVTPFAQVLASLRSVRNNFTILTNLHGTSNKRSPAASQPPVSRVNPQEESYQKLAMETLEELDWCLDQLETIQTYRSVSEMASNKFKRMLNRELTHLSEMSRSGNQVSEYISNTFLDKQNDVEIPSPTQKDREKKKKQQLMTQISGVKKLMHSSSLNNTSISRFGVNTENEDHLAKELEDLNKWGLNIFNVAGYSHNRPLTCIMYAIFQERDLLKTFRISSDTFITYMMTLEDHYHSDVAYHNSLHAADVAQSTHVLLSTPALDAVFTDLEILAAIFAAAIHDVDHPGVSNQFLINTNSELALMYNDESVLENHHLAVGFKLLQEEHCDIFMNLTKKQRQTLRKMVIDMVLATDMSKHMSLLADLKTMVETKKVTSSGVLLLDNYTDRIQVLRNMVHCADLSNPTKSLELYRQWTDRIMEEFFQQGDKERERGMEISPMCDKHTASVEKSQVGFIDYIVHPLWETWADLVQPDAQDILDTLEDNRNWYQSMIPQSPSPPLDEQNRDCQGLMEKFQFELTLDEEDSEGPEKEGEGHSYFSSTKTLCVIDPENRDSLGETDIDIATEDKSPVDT
Cytochrome P450 3A4 (Homo sapiens), sequence (P08684 whole entry, looked up): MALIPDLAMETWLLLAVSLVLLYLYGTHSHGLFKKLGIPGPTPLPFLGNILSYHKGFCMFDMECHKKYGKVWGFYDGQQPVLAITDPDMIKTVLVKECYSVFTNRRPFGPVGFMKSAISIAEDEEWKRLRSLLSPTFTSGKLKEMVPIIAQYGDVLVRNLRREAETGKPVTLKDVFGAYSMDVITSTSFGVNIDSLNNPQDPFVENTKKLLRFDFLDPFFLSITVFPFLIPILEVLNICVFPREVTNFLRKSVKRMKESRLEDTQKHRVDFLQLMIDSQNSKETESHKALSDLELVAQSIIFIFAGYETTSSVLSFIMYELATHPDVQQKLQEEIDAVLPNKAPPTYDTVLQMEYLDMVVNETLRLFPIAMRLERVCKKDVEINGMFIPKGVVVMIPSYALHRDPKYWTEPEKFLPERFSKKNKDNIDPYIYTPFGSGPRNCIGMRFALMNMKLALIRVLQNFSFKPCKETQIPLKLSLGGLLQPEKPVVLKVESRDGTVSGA
Cytochrome P450 2C9 (Homo sapiens), sequence (P11712 whole entry, looked up): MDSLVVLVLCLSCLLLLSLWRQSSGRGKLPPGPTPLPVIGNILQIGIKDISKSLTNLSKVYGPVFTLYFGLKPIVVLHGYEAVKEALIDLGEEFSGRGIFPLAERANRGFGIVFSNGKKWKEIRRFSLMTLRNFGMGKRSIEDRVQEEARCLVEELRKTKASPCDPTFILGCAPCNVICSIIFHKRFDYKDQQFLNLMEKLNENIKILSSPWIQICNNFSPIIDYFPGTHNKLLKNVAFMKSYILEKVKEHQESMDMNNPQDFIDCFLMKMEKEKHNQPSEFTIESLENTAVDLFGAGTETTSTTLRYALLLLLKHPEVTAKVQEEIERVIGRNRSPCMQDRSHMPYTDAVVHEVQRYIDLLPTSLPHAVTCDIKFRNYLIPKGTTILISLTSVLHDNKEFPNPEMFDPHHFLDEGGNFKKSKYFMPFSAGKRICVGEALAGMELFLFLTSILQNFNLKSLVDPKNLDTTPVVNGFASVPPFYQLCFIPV

SMILES | Potency [1] | activity change, negative = inhibition [2] | Potency [3] | activity change, negative = inhibition [4] | activity, negative = inhibition [5] | Potency [6] | Potency [7] | outcome [8] | Potency [9] | activity change, negative = inhibition [10] | max response [10, 19] [%] | max response [10, 20] [%] | Potency [11] | Potency [12] | Potency [13] | Potency [14] | Potency [15] | Potency [16] | Potency [17] | Potency [18]
Cc1cnc(CNc2ccnc(-c3ccccc3C(F)(F)F)n2)cn1 | > 11.4 µM (inactive) | 2.04% (inactive) | 15.8 µM (active) | 0.146% (inactive) | 2.4% (inactive) | > 46 µM (inactive) | > 46 µM (inactive) | inactive | inactive | 8.15% (inactive) | 12.9 | 20.7 | inactive | inactive | inactive | inactive | inactive |  |  | 
Cc1ccccc1-c1cc(N(C)C)ncn1 | > 11.4 µM (inactive) | -2.87% (inactive) | 2 µM (active) | -0.723% (inactive) | 7.1% (inactive) | > 46 µM (inactive) | > 46 µM (inactive) | inactive | inactive | 6.31% (inactive) | 20.2 | 26.4 | inactive | inactive | inactive | inactive | inactive | inactive | 15.8 µM (active) | 
O=c1c(-c2ccccc2)nc2cnc(N3CCOCC3)nc2n1C1CC1 | > 11.4 µM (inactive) | -9.27% (inactive) | 3.16 µM (active) | -1.33% (inactive) | -7.68% (inactive) | > 9.22 µM (inactive) | > 46 µM (inactive) | inactive | inactive | -1.42% (inactive) | 1.76 | -1.06 | inactive | inactive | inactive | inactive | inactive |  |  | 
CC(=O)NCCNc1cc(-c2ccccc2C(F)(F)F)ncn1 | > 11.4 µM (inactive) | 9.07% (inactive) | 25.1 µM (active) | 15.3% (inactive) | 6.62% (inactive) | > 46 µM (inactive) | > 46 µM (inactive) | inactive | inactive | 0.0704% (inactive) | 5.19 | 3.95 | inactive | inactive | inactive | inactive | inactive |  |  | 
Cn1cc(-c2nc3cnc(N4CCNCC4)nc3n(C)c2=O)c2ccccc21 | > 11.4 µM (inactive) | 4.46% (inactive) | 15.8 µM (active) | 6.17% (inactive) | 25.8% (inactive) | > 9.22 µM (inactive) | > 46 µM (inactive) | inactive | inactive | 6.84% (inactive) | 11.6 | 17.7 | inactive | inactive | inactive | inactive | inactive |  | inactive | 7.94 µM (active)
CC(=O)NCCNc1cc(-c2ccccc2CN(C)C)ncn1 | > 11.4 µM (inactive) | 3.33% (inactive) | inactive | -5.44% (inactive) | 2.18% (inactive) | > 46 µM (inactive) | > 46 µM (inactive) | inactive | inactive | -0.819% (inactive) | 11.1 | 8.32 | inactive | inactive | inactive | inactive | inactive |  |  | 
O=c1c(-c2ccc(F)c(F)c2)nc2cncnc2n1C1CC1 | > 11.4 µM (inactive) | 3.77% (inactive) | 0.1 µM (active) | 7.2% (inactive) | -6.38% (inactive) | > 9.22 µM (inactive) | > 46 µM (inactive) | inactive | inactive | 8.82% (inactive) | 20.3 | 27.4 | inactive | inactive | inactive | inactive | inactive |  | inactive | 
O=c1c(-c2ccc(Cl)cc2)nc2cnc(N3CCOCC3)nc2n1C[C@H]1CCCO1 | > 11.4 µM (inactive) | -9.09% (inactive) | 2 µM (active) | -5.22% (inactive) | -0.789% (inactive) | > 9.22 µM (inactive) | > 46 µM (inactive) | inactive | inactive | -4.84% (inactive) | 4.1 | -3.15 | inactive | inactive | inactive | inactive | inactive |  |  | 
Cc1nc2cnc(Nc3ccccc3)nc2n(CCC#N)c1=O | > 11.4 µM (inactive) | -11.3% (inactive) | 0.631 µM (active) | -3.1% (inactive) | -19.6% (inactive) | > 9.22 µM (inactive) | > 46 µM (inactive) | inactive | inactive | -7.58% (inactive) | -11.1 | -20.1 | inactive | inactive | inactive | inactive | inactive |  |  | 
CN(C)c1ncc2nc(-c3cccc(C#N)c3)c(=O)n(CCC#N)c2n1 | > 11.4 µM (inactive) | -2.98% (inactive) | inactive | 4.07% (inactive) | -8.5% (inactive) | > 9.22 µM (inactive) | > 46 µM (inactive) | inactive | inactive | 1.84% (inactive) | 5.81 | 7.25 | inactive | inactive | inactive | inactive | inactive |  |  | inactive
